PubChem BioAssay AID1159580 (chemical genetic matrix, 2015)
The whole screen tested about 5,500 compounds, of which about 2,000 (36%) were called active. Another 18% or so got no clear call; they are omitted. Cut-off read from the data, not from the text of the source: active = normalized growth mostly below about 0.91 (no sharp cut-off); inconclusive = no clear call, values can overlap the other calls; inactive = mostly above about 0.92. The list shows a part of the results.

Experiment: chemical genetic growth profiling, strain panel (AID 1159580);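 note: tested at 20 µM; growth read once vehicle control cultures reached saturation at 30 °C; 1 = growth at the plate median or of vehicle wells; lower values mean less growth of the strain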
Conditions: growth OD
[1] = S. cerevisiae deletion strains, locus YAL013W, strain DEP1, hits give low values
[2] = S. cerevisiae deletion strains, locus YDL101C, strain DUN1, hits give low values
[3] = S. cerevisiae deletion strains, locus YDR150W, strain NUM1, hits give low values
[4] = S. cerevisiae deletion strains, locus YHR030C, strain SLT2, hits give low values
[5] = S. cerevisiae deletion strains, locus YMR263W, strain SAP30, hits give low values
[6] = S. cerevisiae deletion strains, locus YMR307W, strain GAS1, hits give low values
[7] = S. cerevisiae deletion strains, locus YNL153C, strain GIM3, hits give low values
[8] = S. cerevisiae deletion strains, locus YNL322C, strain KRE1, hits give low values
[9] = S. cerevisiae deletion strains, locus YPL055C, strain LGE1, hits give low values
[10] = S. cerevisiae deletion strains, locus YAL040C, strain CLN3, hits give low values
[11] = S. cerevisiae deletion strains, locus YCL061C, strain MRC1 (second series), hits give low values
[12] = S. cerevisiae deletion strains, locus YER002W, strain NOP16, hits give low values
[13] = S. cerevisiae deletion strains, locus YGR229C, strain SMI1, hits give low values
[14] = S. cerevisiae deletion strains, locus YNL175C, strain NOP13, hits give low values
[15] = S. cerevisiae deletion strains, locus YNL197C, strain WHI3, hits give low values
[16] = S. cerevisiae deletion strains, locus YNL224C, strain SQS1, hits give low values
[17] = S. cerevisiae deletion strains, locus YOR083W, strain WHI5 (second series), hits give low values

Measured: normalized growth

COc1cc(C(F)(F)F)cc(C(F)(F)F)c1C(=O)Nc1cc(C(F)(F)F)cc(C(F)(F)F)c1
inactive: [1] 1.03 | S. cerevisiae deletion strains, locus YBR229C, strain ROT2, hits give low values 1.02 | S. cerevisiae deletion strains, locus YCL061C, strain MRC1, hits give low values 1.02 | [2] 1.04 | [3] 1 | S. cerevisiae deletion strains, locus YEL061C, strain CIN8, hits give low values 1.01 | S. cerevisiae deletion strains, locus YGR078C, strain PAC10, hits give low values 1.01 | [4] 1.11 | S. cerevisiae deletion strains, locus YHR087W, strain rtc3, hits give low values 1.04 | S. cerevisiae deletion strains, locus YJR043C, strain POL32, hits give low values 1.01 | S. cerevisiae deletion strains, locus YJR075W, strain HOC1, hits give low values 1 | S. cerevisiae deletion strains, locus YLR039C, strain RIC1, hits give low values 1.03 | S. cerevisiae deletion strains, locus YLR058C, strain SHM2 (second series), hits give low values 0.998 | S. cerevisiae deletion strains, locus YLR085C, strain ARP6, hits give low values 1.03 | S. cerevisiae deletion strains, locus YLR262C, strain YPT6, hits give low values 1.01 | S. cerevisiae deletion strains, locus YML094W, strain GIM5, hits give low values 1.08 | S. cerevisiae deletion strains, locus YMR219W, strain ESC1, hits give low values 1.01 | [5] 1.01 | [6] 1.01 | S. cerevisiae deletion strains, locus YNL128W, strain TEP1, hits give low values 1 | [7] 1.01 | S. cerevisiae deletion strains, locus YNL298W, strain CLA4 (second series), hits give low values 1.03 | [8] 1.01 | S. cerevisiae deletion strains, locus YNR030W, strain Alg12, hits give low values 1.03 | S. cerevisiae deletion strains, locus YOL006C, strain TOP1, hits give low values 1.09 | [9] 1.07 | S. cerevisiae deletion strains, locus YPL241C, strain CIN2, hits give low values 1.06 | S. cerevisiae deletion strains, locus YPR135W, strain CTF4, hits give low values 1.1 | S. cerevisiae strains, strain wild type, hits give low values 1.01

CC(=O)OCC1=C(C(=O)O)N2C(=O)C(NC(=O)CSc3ccncc3)C2SC1 (stereo not given)
inactive: [10] 0.974 | [11] 0.991 | [12] 1.02 | [13] 0.99 | [5] 0.974 | [14] 1 | [15] 1 | [16] 1 | [17] 1.02 | [9] 1.01

CC1=C(CC(=O)O)c2cc(F)ccc2/C1=C\c1ccc(S(C)(=O)=O)cc1
inactive: [1] 1.02 | [10] 0.996 | [11] 0.99 | [3] 0.989 | S. cerevisiae deletion strains, locus YDR363W, strain ESC2, hits give low values 1.02 | [12] 1 | [13] 1.04 | [6] 0.946 | [7] 0.982 | [14] 0.98 | [15] 0.979 | [16] 0.99 | [8] 1 | [17] 0.973 | [9] 1.05

COc1ccc(/C=C2\CSc3ccc(F)cc3C2=O)cc1
active: [4] 0.771 | S. cerevisiae deletion strains, locus YLR113W, strain HOG1, hits give low values 0.763
inactive: S. cerevisiae deletion strains, locus YAR019C, strain CDC15, hits give low values 0.955 | S. cerevisiae deletion strains, locus YBL105C, strain PKC1, hits give low values 0.96 | S. cerevisiae deletion strains, locus YBR135W, strain CKS1, hits give low values 0.951 | S. cerevisiae deletion strains, locus YBR136W, strain MEC1, hits give low values 0.971 | S. cerevisiae deletion strains, locus YBR160W, strain CDC28, hits give low values 0.961 | S. cerevisiae deletion strains, locus YDL017W, strain CDC7, hits give low values 0.966 | S. cerevisiae deletion strains, locus YDL028C, strain MPS1, hits give low values 0.931 | [2] 0.968 | S. cerevisiae deletion strains, locus YDL108W, strain KIN28, hits give low values 0.955 | S. cerevisiae deletion strains, locus YDL132W, strain cdc53, hits give low values 0.947 | S. cerevisiae deletion strains, locus YDL214C, strain PRR2, hits give low values 0.932 | S. cerevisiae deletion strains, locus YDR052C, strain DBF4, hits give low values 0.977 | S. cerevisiae deletion strains, locus YDR054C, strain cdc34, hits give low values 0.953 | S. cerevisiae deletion strains, locus YDR226W, strain ADK1, hits give low values 0.965 | S. cerevisiae deletion strains, locus YDR477W, strain SNF1, hits give low values 0.916 | S. cerevisiae deletion strains, locus YER123W, strain YCK3, hits give low values 0.896 | S. cerevisiae deletion strains, locus YER133W, strain GLC7, hits give low values 0.916 | S. cerevisiae deletion strains, locus YFL009W, strain cdc4, hits give low values 0.934 | S. cerevisiae deletion strains, locus YFL029C, strain CAK1, hits give low values 0.947 | S. cerevisiae deletion strains, locus YFR003C, strain YPI1, hits give low values 0.96 | S. cerevisiae deletion strains, locus YFR019W, strain FAB1, hits give low values 0.953 | S. cerevisiae deletion strains, locus YFR028C, strain CDC14, hits give low values 0.93 | S. cerevisiae deletion strains, locus YGR040W, strain KSS1, hits give low values 0.917 | S. cerevisiae deletion strains, locus YGR052W, strain FMP48, hits give low values 0.939 | S. cerevisiae deletion strains, locus YGR092W, strain DBF2, hits give low values 0.925 | S. cerevisiae deletion strains, locus YHR079C, strain IRE1, hits give low values 0.909 | S. cerevisiae deletion strains, locus YHR082C, strain KSP1, hits give low values 0.949 | S. cerevisiae deletion strains, locus YHR205W, strain SCH9, hits give low values 0.899 | S. cerevisiae deletion strains, locus YIL147C, strain SLN1, hits give low values 0.969 | S. cerevisiae deletion strains, locus YJL095W, strain BCK1, hits give low values 0.9 | S. cerevisiae deletion strains, locus YJL128C, strain PBS2, hits give low values 0.91 | S. cerevisiae deletion strains, locus YJL157C, strain FAR1, hits give low values 0.927 | S. cerevisiae deletion strains, locus YJR016C, strain ILV3, hits give low values 0.973 | S. cerevisiae deletion strains, locus YJR066W, strain TOR1 (second series), hits give low values 0.909 | S. cerevisiae deletion strains, locus YJR066W, strain TOR1, hits give low values 0.874 | S. cerevisiae deletion strains, locus YKL048C, strain ELM1, hits give low values 0.949 | S. cerevisiae deletion strains, locus YKL067W, strain YNK1, hits give low values 0.911 | S. cerevisiae deletion strains, locus YKL101W, strain HSL1, hits give low values 0.927 | S. cerevisiae deletion strains, locus YKL193C, strain SDS22, hits give low values 0.941 | S. cerevisiae deletion strains, locus YKL203C, strain TOR2, hits give low values 1.01 | S. cerevisiae deletion strains, locus YLR133W, strain CKI1, hits give low values 0.949 | S. cerevisiae deletion strains, locus YLR403W, strain SFP1, hits give low values 0.928 | S. cerevisiae deletion strains, locus YML070W, strain DAK1, hits give low values 0.91 | S. cerevisiae deletion strains, locus YMR001C, strain CDC5, hits give low values 0.952 | S. cerevisiae deletion strains, locus YMR205C, strain PFK2 (second series), hits give low values 0.942 | S. cerevisiae deletion strains, locus YMR277W, strain FCP1, hits give low values 0.929 | S. cerevisiae deletion strains, locus YNL006W, strain LST8, hits give low values 0.967 | S. cerevisiae deletion strains, locus YNL020C, strain ARK1, hits give low values 0.955 | S. cerevisiae deletion strains, locus YNL161W, strain CBK1, hits give low values 0.951 | S. cerevisiae deletion strains, locus YNL183C, strain NPR1, hits give low values 0.935 | S. cerevisiae deletion strains, locus YNL207W, strain RIO2, hits give low values 0.969 | S. cerevisiae deletion strains, locus YNL222W, strain SSU72, hits give low values 0.952 | S. cerevisiae deletion strains, locus YNL307C, strain MCK1 (second series), hits give low values 0.927 | S. cerevisiae deletion strains, locus YOL078W, strain AVO1, hits give low values 0.94 | S. cerevisiae deletion strains, locus YOL136C, strain PFK27, hits give low values 0.902 | S. cerevisiae deletion strains, locus YOR061W, strain CKA2, hits give low values 0.933 | S. cerevisiae deletion strains, locus YOR119C, strain RIO1, hits give low values 0.95 | S. cerevisiae deletion strains, locus YOR231W, strain MKK1, hits give low values 0.879 | S. cerevisiae deletion strains, locus YOR329C, strain SCD5, hits give low values 0.964 | S. cerevisiae deletion strains, locus YPL031C, strain PHO85, hits give low values 0.914 | S. cerevisiae deletion strains, locus YPL153C, strain RAD53, hits give low values 0.929 | S. cerevisiae deletion strains, locus YPL204W, strain HRR25, hits give low values 0.912 | S. cerevisiae deletion strains, locus YPL209C, strain IPL1, hits give low values 0.959 | S. cerevisiae deletion strains, locus YPL256C, strain CLN2, hits give low values 0.87 | S. cerevisiae deletion strains, locus YPR025C, strain CCL1, hits give low values 0.958 | S. cerevisiae deletion strains, locus YPR106W, strain ISR1, hits give low values 0.962 | S. cerevisiae deletion strains, locus YPR111W, strain DBF20, hits give low values 0.938 | S. cerevisiae deletion strains, strain NNK1, hits give low values 0.962 | S. cerevisiae deletion strains, strain TSCII, hits give low values 0.946
